Experimental data published in the supplement of paper PMC6555819.

Key:
Assay in all cases: PBM binding z-score (relative to random genomic background probes); higher = stronger binding; sequences stand for … in GC…GCGATTGACAGCGTAGAATGAAGG
[1] = test system: PPARg:RXRa DBDmut IVT, anti-RXR (DBD mutation: RXRa K156A/R161A, NR concentration 270 nM, RXRa partner concentration 90 nM)
Procedure, shortened: (§1)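 Binding z-scores take random background probes as their reference. They come from custom Agilent 4×180K protein-binding microarrays incubated 1 h with ligand-free nuclear receptor dimers, with antibodies against each partner (one per run) detecting binding. Scanned fluorescence was regression-normalized.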

[2] = test system: PPARg:RXRa IVT, anti-PPARg (NR concentration 270 nM, RXRa partner concentration 90 nM)
Procedure, shortened: as §1

[3] = test system: PPARg DBDmut IVT, anti-PPARg (DBD mutation: PPARg1 K132A/R137A, NR concentration 270 nM)
Procedure, shortened: as §1

[4] = test system: PPARg homodimer (NR concentration 180 nM)
Procedure, shortened: as §1

[5] = test system: PXR:RXRa (NR concentration 270 nM, RXRa partner concentration 90 nM)
Procedure, shortened: as §1

[6] = test system: PXR homodimer (NR concentration 270 nM)
Procedure, shortened: as §1

[7] = test system: RARa:RXR (NR concentration 270 nM, RXRa partner concentration 90 nM)
Procedure, shortened: as §1

[8] = test system: RARa homodimer (NR concentration 270 nM)
Procedure, shortened: as §1

[9] = test system: RARb:RXRa (NR concentration 270 nM, RXRa partner concentration 90 nM)
Procedure, shortened: as §1

[10] = test system: RARb homodimer (NR concentration 270 nM)
Procedure, shortened: as §1

[11] = test system: RARg:RXRa (NR concentration 270 nM, RXRa partner concentration 90 nM)
Procedure, shortened: as §1

[12] = test system: RARg homodimer (NR concentration 270 nM)
Procedure, shortened: as §1

[13] = test system: RXRa DBDmut IVT, anti-RXR (DBD mutation: RXRa K156A/R161A, NR concentration 90 nM)
Procedure, shortened: as §1

[14] = test system: RXRa homodimer (NR concentration 180 nM)
Procedure, shortened: as §1

[15] = test system: THRa:RXRa (NR concentration 90 nM, RXRa partner concentration 90 nM)
Procedure, shortened: as §1

[16] = test system: THRa homodimer (NR concentration 90 nM)
Procedure, shortened: as §1

[17] = test system: VDR homodimer (NR concentration 270 nM)
Procedure, shortened: as §1

Row | Sequence | PBM binding z-score [1] | PBM binding z-score [2] | PBM binding z-score [3] | PBM binding z-score [4] | PBM binding z-score [5] | PBM binding z-score [6] | PBM binding z-score [7] | PBM binding z-score [8] | PBM binding z-score [9] | PBM binding z-score [10] | PBM binding z-score [11] | PBM binding z-score [12] | PBM binding z-score [13] | PBM binding z-score [14] | PBM binding z-score [15] | PBM binding z-score [16] | PBM binding z-score [17]
1 | ATATGTAGGTTTGGGTCATTCAGAAAGTAGGGAA | 2.79 | 3.08 | 1.3 | 2.99 | 2.17 | 1.25 | 2.47 | 2.33 | 2.07 | 2.2 | 1.92 | 1.33 | 1.36 | 2.05 | 2.74 | 2.23 | 2.22
2 | CGAACTAGGTCAAAGGACAGTGACAGGCGACGTA | 8.32 | 8.4 | 1.51 | 1.78 | 1.3 | 0.0588 | 2.47 | 0.339 | 4.01 | 3.39 | 4.39 | 5.1 | 1.78 | 3.89 | 2.69 | 0.589 | 0.435
3 | CGAACTAGGACAAAGGACAGTGAAAGGCGACGTA | 4.53 | 4.05 | -0.402 | 0.327 | -0.405 | -0.257 | -0.272 | -0.328 | 1.12 | 0.856 | 0.618 | 1.24 | -0.1 | 0.0792 | 0.519 | -0.508 | -0.415
4 | ATATGTAGGTTAGGGTCATTCATAAAGTAGGGAA | 6.2 | 7.14 | 4.07 | 4.85 | 4.73 | 2.83 | 4.99 | 2.19 | 3.63 | 3.59 | 4.05 | 3 | 2.76 | 5.31 | 4.21 | 3.65 | 4.32
5 | ATATGTAGGTTAGGGTCATACAGAAAGTAGGGAA | 6.63 | 6.88 | 2.42 | 2.62 | 4.21 | 1.46 | 5.03 | 1.3 | 3.53 | 3.48 | 4.25 | 3.47 | 2.26 | 5.6 | 4.1 | 3.09 | 3.03
6 | CGAACTAGGTCATAGGACAGTGAAAGGCGACGTA | 7.81 | 8.5 | 0.801 | 1.9 | 1.2 | -0.212 | 2.17 | 0.173 | 3.5 | 2.66 | 3.62 | 3.88 | 1.21 | 3.11 | 2.64 | 0.357 | 0.417
7 | CGAACTAGGTCACCAGGGCAGTGAAGAGGTTGGA | 8.17 | 8.88 | 0.642 | 1.95 | 1.7 | -0.014 | 2.53 | 0.458 | 4.22 | 3.62 | 4.53 | 5.52 | 1.03 | 3.26 | 3.09 | 1.39 | 0.712
8 | CGAACTAGGTCACCAGTACAGTGAAGAGGTTGGA | 8.41 | 8.76 | 1.75 | 2.54 | 1.59 | -0.139 | 2.65 | 0.527 | 3.98 | 3.14 | 4.38 | 5.54 | 1.33 | 3.2 | 3.09 | 1.33 | 0.782
9 | ATATGTAGGTTAGGGCCATTCAGAAAGTAGGGAA | 6.52 | 5.91 | 1.97 | 1.54 | 0.501 | 0.512 | 0.535 | 0.865 | 1.35 | 1.13 | 0.818 | 0.94 | 0.769 | 0.668 | 1.47 | 0.811 | 0.685
10 | CGAACTAGGTCAAAGGACTGTGAAAGGCGACGTA | 8.23 | 8 | 0.977 | 1.41 | 0.827 | -0.596 | 1.86 | -0.095 | 3.58 | 2.43 | 3.69 | 4.11 | 1.71 | 2.93 | 2.19 | -0.114 | -0.0761
11 | ATATGTAGATTAGGGTCATTCAGAAAGTAGGGAA | 1.94 | 2.96 | 1.38 | 2.2 | 3.84 | 1.24 | 4.48 | 1.28 | 2.92 | 3.09 | 3.47 | 2.29 | 2.09 | 4.53 | 3.9 | 2.95 | 3.14
12 | CGAACTAGGTCAAAGGACAGTAAAAGGCGACGTA | 8.07 | 8.42 | 0.249 | 1.7 | 1.14 | 0.0773 | 2.09 | 0.769 | 4.06 | 2.85 | 4.05 | 4.79 | 1.33 | 3.25 | 2.75 | 0.556 | 0.392
13 | CGTACTAGGTCAAAGGACAGTGAAAGGCGACGTA | 7.43 | 8 | 1.47 | 2.5 | 1.14 | 0.0831 | 2.27 | 0.22 | 3.85 | 2.87 | 4.02 | 4.76 | 1.91 | 3.01 | 2.51 | 0.4 | 0.647
14 | CGAACTAGGTCACTAGGACAGTGAAGAGGTTGGA | 7.81 | 8.81 | 2.32 | 1.48 | 0.625 | 0.00587 | 1.68 | 0.195 | 3.62 | 3.02 | 3.58 | 4.16 | 1.22 | 2.07 | 2.71 | 0.967 | 0.00359
15 | CAAACTAGGTCAAAGGACAGTGAAAGGCGACGTA | 8 | 8.6 | 4.51 | 2.88 | 1.45 | 0.371 | 2.48 | 0.774 | 3.99 | 2.87 | 3.97 | 4.47 | 1.68 | 2.86 | 2.78 | 0.733 | 0.509
16 | CGAAATAGGTCACCAGGACAGTGAAGAGGTTGGA | 7.94 | 8.03 | 1.09 | 1.95 | 2.67 | 0.221 | 3.82 | 1.35 | 4.78 | 3.91 | 5.54 | 5.96 | 0.868 | 5.18 | 3.12 | 0.942 | 0.687
